This passage reports INHIBITION results from ChEMBL document CHEMBL4513216, “Probing the Open Global Health Chemical Diversity Library for Multistage-Active Starting Points for Next-Generation Antimalarials” (ACS Infect Dis, 2020).

Hit rate of the full screen: of about 69,000 compounds, about 8,600 (12%) showed an effect of 50% or more. This excerpt belongs to a sample that is enriched for strong results.

For this experiment, the system named is Plasmodium berghei. The experiment is described as follows: Screen against P. berghei liver stage (PbLuc), transformed with Luciferase, at 10uM. Format: functional, HepG2. Conditions: tested at 10 uM.
In the case of `Cc1noc(C)c1CN(C)Cn1nccc1-c1cccnc1`, the INHIBITION is 36.2%. Regarding `NCC1[C@H]2CN(Cc3ccccc3F)C[C@@H]12` (stereo partly specified), the INHIBITION worked out at 45.7%.

With `Cc1cc(C2CCCN2S(=O)(=O)c2cnn(C)c2)on1` (stereo unspecified), the INHIBITION was -9.8%. On to `CCCn1ccnc1-c1cccc(NC2CCOC2)c1` (stereo unspecified), for which the INHIBITION came out at 33.4%. `CC(=O)Nc1nc(CN2CCCC2Cn2cncn2)cs1` (stereo unspecified): the INHIBITION is 61.3%.

For `COC[C@@]12CCO[C@@H]1CCN(C(=O)COc1ccc(C)cc1)C2`, the INHIBITION is -3.52%. With `Cc1ccc(CN(C(=O)NCC2CCS(=O)(=O)C2)C2CC2)o1` (stereo unspecified), the INHIBITION is reported as -39.2%. On to `O=c1c(NCCNCCO)c(N2CCN(c3ccccc3)CC2)c1=O`, for which the INHIBITION is listed as 55.5%. Consider `C[C@]1(O)CCN(Cc2cccnc2)C[C@@H]1Oc1cccc(F)c1`, for which the INHIBITION is listed as 44.1%. Take `Cc1ccc(-c2[nH]c3ccccc3c2C(=O)O)c(C)c1`: the INHIBITION is 31.7%. For `COCCNC(=O)CCN1C(=O)CC2(CCCC2)C1=O`, the INHIBITION is on record as 29%.

For `Cc1cccc2[nH]c(COCC(=O)N3CCCn4cncc4C3)nc12`, the INHIBITION was 22.7%. In the case of `Cc1nnc(NC(=O)NCC(C)N2CCOCC2)s1` (stereo unspecified), the INHIBITION is recorded as 2.05%. As to `COCC1CC2(CCN(Cc3ccccn3)CC2)CN1C(C)C` (stereo unspecified), the INHIBITION is given as -2.27%. For the compound `Cn1cnnc1CN1CCC2(CCC(=O)N(Cc3ccccc3)C2)CC1`, the INHIBITION is given as 76.2%.

`COc1ccc(-n2cccn2)c(CN2CCC(O)(CO)CC2)c1`: the INHIBITION was found to be 21.2%.

Regarding `Cc1cccc(CN2CCO[C@H]3[C@H](Oc4ccccn4)CC[C@@H]32)n1`, the INHIBITION came out at -49.6%. Consider `O=C(NCc1ccc(Br)c(F)c1)Nc1cn[nH]c1`, for which the INHIBITION is 4.97%. Turning to `CS(=O)(=O)Nc1ccn(Cc2ccc(Br)cc2)n1`, the INHIBITION is on record as 49.9%.

With `Cc1cnccc1CN1CC[C@H](Oc2cccc(F)c2)[C@@](C)(O)C1`, the INHIBITION is reported as 48.6%. Take `CC(NC(=O)CCCn1cnc2ccccc2c1=O)c1ncn[nH]1` (stereo unspecified): the INHIBITION is 11.1%. Regarding `CCc1noc(C2CC(=O)N(CCN(C)C)C2)n1` (stereo unspecified), the INHIBITION is 35.1%. Take `Cc1cnc(C)c(N2CCN(CCCc3ccncc3)CC2)n1`: the INHIBITION worked out at 76%. Regarding `CCn1nnc(NCc2cc(Cl)cc(Cl)c2OC)n1`, the INHIBITION came out at -11.6%. For `Cc1cc2[nH]c(=O)c(=O)[nH]c2cc1S(=O)(=O)NC1CCCCC1` the value was -27.7%. Regarding `Cc1ccccc1-n1cc(C2=CCN(CCN3CCOCC3)CC2)cn1`, the INHIBITION came out at 19.4%. On to `CCC(CC)C(=O)N1CCN(Cc2cc(=O)c3ccccc3[nH]2)CC1`, for which the INHIBITION is reported as 33.4%. `CNCC(=O)N1CCCC1c1nc(C(C)C)no1` (stereo unspecified): the INHIBITION is reported as 6.33%. Take `Cc1ccc(C(=O)N2Cc3c(CN(C)C)nn(C)c3C2)cc1C`: the INHIBITION amounted to 14.6%. Regarding `COCC1CCN(CCCc2cn[nH]c2)CC1`, the INHIBITION worked out at 30.8%. In the case of `c1cnc(N2CCN(C3CCC[C@@H]4CN(CC5CC5)C[C@H]34)CC2)nc1` (stereo partly specified), the INHIBITION is on record as -34.7%. Take `COc1cccc(C(=O)N2CCN(CC(O)c3ccccc3)CC2)c1` (stereo unspecified): the INHIBITION is listed as 32.2%. For `CCN1CCC2(C=C(C(=O)N(C)C)c3ccccc32)CC1`, the INHIBITION turned out to be 41.2%. For the compound `CCN(C(=O)Nc1cccnc1OC)C1CC1`, the INHIBITION is reported as 53.5%. The result for `Cc1cc(CN2CCc3nn(C(C)C)c(=O)cc3C2)no1` reads 35.1%. Take `COCCC1(CNC(=O)Nc2ccc(-n3ccnn3)cc2)CCC1`: the INHIBITION stood at -12.2%. For `Cc1cc(CN2CCCC2)cc(Oc2nc(C)cnc2C)c1`, the INHIBITION amounted to 89.4%.

Consider `COc1ccc2c(c1)OCC(CNC(=O)CCc1c(C)n[nH]c1C)C2` (stereo unspecified), for which the INHIBITION was 35%. Turning to `COC1(CNC(=O)c2ccc(F)c(F)c2)CCSC1` (stereo unspecified), the INHIBITION came out at 29.6%. With `CCOc1nnc(CN2CCN(CCOC)CC2)s1`, the INHIBITION worked out at 53.4%. Regarding `CC(C)c1noc(CCC(=O)NC(C)c2nnc3n2CCC3)n1` (stereo unspecified), the INHIBITION was 20.6%. As for `c1cnn(C2CN(c3nc(-c4ccncc4)nc4c3CCC4)C2)c1`, the INHIBITION is 53.6%. For `c1cnc(N2CCN(CCn3ccnc3-c3c[nH]cn3)CC2)nc1` the value was 14.5%; for `CCC(=O)Nc1ccccc1Sc1nc(Br)nn1C`, 3.31%; for `c1ccc(C(CC2CN(Cc3c[nH]cn3)CCO2)c2ccccc2)cc1` (stereo unspecified), 72.1%.

As for `CSCc1noc(-c2ccc(C)c(N3CCNC3=O)c2)n1`, the INHIBITION is reported as 9.52%. The result for `Cc1nc(COC(=O)c2cccc3c2OCCO3)cs1` reads 48.8%; that for `Nc1nc2c(c(NC(=O)Nc3ccccc3)n1)CCCC2`, 32.1%; that for `COc1ccccc1CN(CC1CCCO1)C(=O)c1csnn1` (stereo unspecified), 18.4%. Consider `CN(Cc1ccccc1)c1cnn(CC2COCCO2)c(=O)c1` (stereo unspecified), for which the INHIBITION is reported as 28.2%. For `CCc1cnc(N2CC3(CCN(Cc4ccsc4)C3)C2)nc1` the value was 7.39%. In the case of `Cc1ccn2ncc(C(=O)N3CCCC(n4cccn4)C3)c2n1` (stereo unspecified), the INHIBITION is reported as 50.5%. With `CN1CC(=O)N(c2cnn(C)c2)CC12CCN(CC1CC1)C2` (stereo unspecified), the INHIBITION was 30.3%. With `CCS(=O)(=O)CC(C)N(C)C(=O)COc1ccccc1C#N` (stereo unspecified), the INHIBITION amounted to -29.7%. On to `CNC(=O)Cc1csc(NC(=O)C2CSCCC(=O)N2)n1` (stereo unspecified), for which the INHIBITION is listed as 50.2%. Take `COCc1ncc(CN2C[C@@H](C(=O)O)[C@H](C(C)C)C2)cn1`: the INHIBITION is 24.2%.

`CCOC(=O)CNC(=O)N1CCC(OC)c2ccccc2N(C)C(=O)C1` (stereo unspecified): the INHIBITION came out at 29.8%. The result for `Cc1cc(NCCNc2ncccc2C)n2nc(C)cc2n1` reads 16%; that for `Cc1nc(C)c(S(=O)(=O)NC(=O)c2ccsc2)s1`, 21.8%. Take `Cc1nc(C)c(C(=O)N2CCc3cc(F)ccc3C2C)o1` (stereo unspecified): the INHIBITION is 52.6%. Consider `Cc1ccc(NC(=O)CN[C@H](C(N)=O)C(C)C)cc1F`, for which the INHIBITION turned out to be 10.7%.

With `CSc1ccc(-c2noc(CN(CC(C)C)CC(C)C)n2)cc1`, the INHIBITION is listed as 65.8%. For `CC(C)(C)CC(=O)NS(=O)(=O)c1ccc(C#N)cc1C(F)(F)F`, the INHIBITION was determined as 19.2%. For `CCN1CC(C(=O)NCCc2csc(-c3ccncc3)n2)CC1=O` (stereo unspecified), the INHIBITION is -2.92%. In the case of `CCOc1ccccc1OC1CCN(C(=O)c2[nH]nc(C)c2Br)CC1`, the INHIBITION is 2.97%.

In the case of `COc1ccc2nnc(CCC(=O)Nc3nc(C)c(C)s3)n2n1`, the INHIBITION was 24.2%. On to `COc1ccc(F)c(CN2CCCC(c3cc(O)nc(C)n3)C2)c1` (stereo unspecified), for which the INHIBITION is 25.8%. Consider `CCNC(=O)N(C)CCCc1n[nH]c(N)c1C#N`, for which the INHIBITION is on record as 40.9%. Take `O=c1[nH]c2c(c(=O)n1C1CCCCC1)CCC2Nc1ccccc1Cl` (stereo unspecified): the INHIBITION is listed as 80.5%.

Take `Cc1nn(S(=O)(=O)c2ccc(Cl)cc2)c(C)c1C`: the INHIBITION is reported as 9.52%. The result for `CCC(C)C(=O)NS(=O)(=O)c1ccc(C#N)cc1C(F)(F)F` (stereo unspecified) reads 9.54%. Take `Cc1ccc(Sc2nccn(C)c2=O)cc1`: the INHIBITION is recorded as -53.1%. Take `Cc1ncccc1NS(=O)(=O)Cc1cccc(F)c1`: the INHIBITION worked out at 3.19%.

As to `CCN(c1ccc(C(=O)N2CCC(C(N)=O)CC2)cc1)S(=O)(=O)CC`, the INHIBITION was 47.3%. Consider `CC(C)(C)CCNC(=O)c1ccc(Cl)c(NS(C)(=O)=O)c1`, for which the INHIBITION was determined as -3.81%. The result for `CCc1ncc(C(=O)NCCN(C)S(C)(=O)=O)cn1` reads 43.2%; that for `COCCNC(=O)NC(=O)CNc1c(F)cccc1N1CCCC1`, -32.5%; that for `Nc1nc2c(c(NC(=O)Nc3ccc(Cl)c(Cl)c3)n1)CCCC2`, -10.3%. `Cc1cnn(CC2CCCN2C(=O)c2cccc(F)c2F)c1` (stereo unspecified): the INHIBITION came out at -65.3%. The result for `COc1cccc2sc(N3CCN(C(=O)c4cc(C)on4)CC3)nc12` reads 17.1%; that for `CC1CN(CC(=O)NC(=O)NCc2ccccc2)CCO1` (stereo unspecified), 5.53%. Take `Cc1cc(Cl)ccc1S(=O)(=O)NCC(C)N1CCN(C)CC1` (stereo unspecified): the INHIBITION is 68.3%. With `Cc1cc(S(=O)(=O)N(CCO)C2CC2)ccc1F`, the INHIBITION was 26.1%. For `CNc1cc(C)nc(C2CN(Cc3cc[nH]n3)CCO2)c1` (stereo unspecified), the INHIBITION turned out to be 67.7%. With `Cc1ccnc(CC(C)N(C)c2cc(CN)nc(C)n2)c1` (stereo unspecified), the INHIBITION is listed as 66.5%. In the case of `Cc1cc(C)c(-n2cccn2)c(CN2CCOCC(CN(C)C)C2)c1` (stereo unspecified), the INHIBITION is on record as 36.5%.

Consider `CC(=O)N1[C@H](CN(C)C)C[C@@H]2CN(C(=O)c3cccn3C)CC[C@@H]21`, for which the INHIBITION was -9.74%. Regarding `COc1ccccc1CN1CC[C@H]2C[C@H](C(=O)N3CCCC3)O[C@H]2C1`, the INHIBITION is 64.2%. On to `CS(=O)(=O)NCCCNCc1cc(F)ccc1Br`, for which the INHIBITION amounted to 30.2%. The result for `CC(C)c1cc(CN2CCC(N)CC2)no1` reads 76.8%; that for `Cc1nc(CO[C@H]2CN(C(=O)c3cccnc3)[C@@H]3COC[C@H]23)cs1`, 51.2%. The result for `CNc1cc(-c2cc(OC)c(OC)c(OC)c2)ncn1` reads 27.8%; that for `CC(C)Oc1ccc(CN2CCCC(N3CCCC3)C2)cc1CO` (stereo unspecified), 20%; that for `COc1ccccc1OCCNCCn1cccn1`, 19.4%. In the case of `Cc1ccc(C(=O)NCCS(=O)(=O)N2CCSCC2)o1`, the INHIBITION is listed as 44.9%. The result for `CN(C)C(=O)c1cccc(C2CCN(c3ncccn3)CC2)n1` reads -19.7%; that for `O=C1OC2(CCN(C(=O)C3NCCc4[nH]cnc43)CC2)c2ccccc21` (stereo unspecified), 23.5%; that for `Cc1nc[nH]c1CN1CCCN(c2nc3ccccc3s2)CC1`, 76.6%. For `COc1ccc(-n2ncc(C(C)NCc3cnc(SC)nc3)c2C)cc1` (stereo unspecified) the value was 7.6%; for `O=C(c1cccnc1)N1CCC2(CC1)COCCN(c1ncccn1)C2`, 16.8%; for `COc1ncccc1N(C)C(=O)Cn1cc(-c2ccccc2)nn1`, 4.34%. As for `Cc1cnc(C2(C)CCN(Cc3cscn3)CC2)s1`, the INHIBITION is on record as -6.92%. `Cc1cc(CC(=O)NC2CCCN(c3ccccc3Cl)C2=O)n[nH]1` (stereo unspecified): the INHIBITION amounted to 8.44%. For `CC1CCCN(C(=O)NCCCn2cncn2)C1` (stereo unspecified) the value was 9.45%; for `O=C(CN1CCCC1=O)N1CCC(O)(Cn2ccc3ccncc32)CC1`, 7.52%; for `Cc1ccn(-c2ccc(N3CCCN(Cc4ccccc4)CC3)nn2)n1`, 6.39%.
